The values below come from PubChem BioAssay (EPA / NIEHS).

Where “and” joins values, the source holds several entries; their conditions need not be identical. Equal entries are not always repeated. Results filed as inconclusive are left out. Some structures have more than one record in an assay (separate samples or runs), and their calls can disagree. Calls of active or inactive are those of the source. The calls were made as follows, unless noted: active = hit-call score of the fitted dose curve at least 0.9, where 1 is the maximum; inconclusive = response in the unintended direction; inactive = score below 0.9.

Test [1] addresses Nucleoli Translocation, AR (gene 367) (UniProt P10275). Nature of the test: UPITT_HCI_U2OS_AR_TIF2_Nucleoli_Antagonist: University of Pittsburgh U2OS Androgen Receptor-Transcriptional Intermediary Factor 2 (AR-TIF2) Antagonism High Content Imaging Assay for Nucleoli Translocation (AID 2283997). The method in brief: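 An antagonist-mode imaging screen: engineered U2OS (AR-RFP, TIF2-GFP) exposed to 20 uM compound, 0.2% DMSO. Activity reflects nucleolar red fluorescence change relative to DHT baseline.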

Test [2] addresses Ratio of Nucleoli Translocation and Cytoplasm, AR (gene 367) (UniProt P10275). Nature of the test: UPITT_HCI_U2OS_AR_TIF2_Nucleoli_Cytoplasm_Ratio_Agonist: University of Pittsburgh U2OS Androgen Receptor-Transcriptional Intermediary Factor 2 (AR-TIF2) Agonism High Content Imaging Assay for Ratio of Nucleoli Translocation and Cytoplasm (AID 2284000).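 Also: hits raise the red nucleolar to cytoplasm ratio above vehicle.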 In outline: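 Primary screen at 20 uM final (0.2% DMSO), then triplicate confirmation and dose-response from 0.195 to 50 uM final (0.5% DMSO). Cells: U2OS with AR-RFP and TIF2-GFP. Endpoint is the nucleoli/cytoplasm red-fluorescence ratio, gain-of-signal vs DMSO.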

The nature of test [3]: CCTE_Simmons_MITO_basal_resp_rate: CCTE's HepG2 Seahorse XF Respirometric Screening Assay at Basal Respiratory State, Simmons Lab (AID 2284001; active = hit-call score of the fitted dose curve at least 0.9, where 1 is the maximum; inactive = score below 0.9). Conditions: actives raise or lower the signal. The method in brief:
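Readout is oxygen consumption rate after test compound injection, measured by Seahorse XF in HepG2 cells. Seven concentrations from 125 nM up to 100 uM final are tested, and activity in either direction is fitted against DMSO.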

Test [4] can be described thus: CCTE_Simmons_MITO_max_resp_rate: CCTE's HepG2 Seahorse XF Respirometric Screening Assay at Maximal Respiratory State [uncoupled], Simmons Lab (AID 2284002; active = hit-call score of the fitted dose curve at least 0.9, where 1 is the maximum; inactive = score below 0.9). Conditions: actives raise or lower the signal. The method in brief:
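HepG2 oxygen consumption was read on a Seahorse XF96 after FCCP uncoupler injection, following test compound injection; 7 concentrations, 125 nM–100 uM final, three biological replicates. Bidirectional fitting against DMSO vehicle baseline.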

The test system of another test is DIO1 (gene 1733). Description: CCTE_GLTED_hDIO1: CCTE's human Deiodinase 1 (DIO1) Inhibition Assay, Great Lakes Toxicology and Ecology Division (GLTED) Lab (AID 2283987).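 Also: isolated human DIO1 enzyme in a cell-free setup rather than cells; enzyme activity read as free iodide liberated from substrate via Sandell-Kolthoff colorimetry.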 The method in brief: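 Cell-free human DIO1 enzyme was incubated with test chemical for 3 h, and iodide released from substrate was measured by Sandell-Kolthoff absorbance. Loss of signal versus DMSO baseline indicated inhibition; plates were run in triplicate.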

Test [5] addresses Nucleoli Translocation, AR (gene 367) (UniProt P10275). Description: UPITT_HCI_U2OS_AR_TIF2_Nucleoli_Agonist: University of Pittsburgh U2OS Androgen Receptor-Transcriptional Intermediary Factor 2 (AR-TIF2) Agonism High Content Imaging Assay for Nucleoli Translocation (AID 2283998). The method in brief: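 Cells express human AR fused to red fluorescent protein and TIF2 fused to GFP. Red fluorescence in the nucleolar region was quantified by high-content imaging and fitted as gain-of-signal against a DMSO baseline. Compounds were tested at 0.195 to 50 uM final (0.5% DMSO).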

The target of test [6] is Ratio of Nucleoli Translocation and Cytoplasm, AR (gene 367) (UniProt P10275). Description: UPITT_HCI_U2OS_AR_TIF2_Nucleoli_Cytoplasm_Ratio_Antagonist: University of Pittsburgh U2OS Androgen Receptor-Transcriptional Intermediary Factor 2 (AR-TIF2) Antagonism High Content Imaging Assay for Ratio of Nucleoli Translocation and Cytoplasm (AID 2283999).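 Also: antagonists lower the DHT-driven ratio of nucleolar to cytoplasmic red signal.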 The method in brief: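 High-content imaging of red fluorescence ratio, nucleoli versus cytoplasm, in U2OS expressing AR-RFP and TIF2-GFP, fitted relative to DHT. Compounds tested once at 20 uM final, then 0.195 to 50 uM final in serial dilution.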
Ratio of Nucleoli Translocation and Cytoplasm, AR (gene 367), sequence (P10275 whole entry, looked up): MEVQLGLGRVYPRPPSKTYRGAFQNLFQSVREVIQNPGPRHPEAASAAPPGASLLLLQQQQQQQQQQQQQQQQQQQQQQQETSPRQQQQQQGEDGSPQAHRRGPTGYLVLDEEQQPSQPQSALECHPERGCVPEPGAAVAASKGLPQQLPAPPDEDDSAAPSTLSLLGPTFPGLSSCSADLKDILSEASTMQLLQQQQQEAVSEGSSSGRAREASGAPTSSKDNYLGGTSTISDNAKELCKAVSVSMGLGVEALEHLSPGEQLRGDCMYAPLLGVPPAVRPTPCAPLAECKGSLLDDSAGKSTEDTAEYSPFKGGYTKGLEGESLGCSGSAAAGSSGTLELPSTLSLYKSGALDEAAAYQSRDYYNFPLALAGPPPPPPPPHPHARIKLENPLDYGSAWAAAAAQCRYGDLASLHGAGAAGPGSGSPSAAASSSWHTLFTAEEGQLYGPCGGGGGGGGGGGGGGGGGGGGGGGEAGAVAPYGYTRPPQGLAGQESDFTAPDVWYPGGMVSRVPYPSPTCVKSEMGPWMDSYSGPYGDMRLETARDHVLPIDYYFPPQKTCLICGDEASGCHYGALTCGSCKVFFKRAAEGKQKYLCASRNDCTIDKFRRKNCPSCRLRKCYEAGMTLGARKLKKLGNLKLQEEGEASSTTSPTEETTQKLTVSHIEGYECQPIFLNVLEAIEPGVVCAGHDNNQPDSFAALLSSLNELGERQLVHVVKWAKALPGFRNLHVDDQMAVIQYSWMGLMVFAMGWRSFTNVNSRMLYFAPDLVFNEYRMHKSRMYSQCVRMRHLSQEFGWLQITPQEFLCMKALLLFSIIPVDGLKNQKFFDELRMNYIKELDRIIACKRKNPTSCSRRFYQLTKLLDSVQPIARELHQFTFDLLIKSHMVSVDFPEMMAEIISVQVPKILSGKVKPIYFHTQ

Test [7] is described as follows: CCTE_Harrill_HTTr_Apoptosis_PRF_DMEM_6hr: (Pilot) CCTE's 6-hour Apoptosis Assessment for the High-Throughput Transcriptomics (HTTr) Platform, in MCF-7 cells cultured phenol red-free DMEM + 10% charcoal-stripped fetal bovine serum, Harrill Lab (AID 2283984; active = hit-call score of the fitted dose curve at least 0.9, where 1 is the maximum; inactive = score below 0.9). An excerpt: (§1) This is a cell-based assay that evaluates apoptosis using high content imaging to evaluate activation of caspase-3/7 using the CellEvent Caspase 3/7 Green detection reagent in 384-well format.One of seven assay components measured from the CCTE_Harrill_HTTr_Apoptosis assay. This was part of a pilot experiment. This is a cell-based assay that evaluates apoptosis in MCF-7 cells cultured in phenol red-free DMEM + 10% charcoal-stripped fetal bovine serum. High content imaging is used to evaluate activation of caspase-3/7 using the CellEvent Caspase 3/7 Green detection reagent. Measurements are taken at 6 hours after chemical dosing in 384-well format.The assay component endpoint CCTE_Harrill_HTTr_Apoptosis_PRF_DMEM_6hr was analyzed with bidirectional fitting relation to DMSO as the negative control and baseline of activity. Using a type of viability reporter, gain-of-signal activity can be used to evaluate activation of caspase-3/7 using the CellEvent Caspase 3/7 Green detection reagent to understand changes in apoptosis. To generalize the intended target to other relatable targets, this assay endpoint is annotated to cell cycle, where the subfamily is apoptosis.
Chemicals were tested in MCF7 cells in an eight point dilution series with a six hour exposure duration.

A short description of test [8]: CCTE_Harrill_HTTr_Apoptosis_PRF_DMEM_12hr: (Pilot) CCTE's 12-hour Apoptosis Assessment for the High-Throughput Transcriptomics (HTTr) Platform, in MCF-7 cells cultured in phenol red-free DMEM + 10% charcoal-stripped fetal bovine serum, Harrill Lab (AID 2283985; active = hit-call score of the fitted dose curve at least 0.9, where 1 is the maximum; inactive = score below 0.9). In outline:
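Caspase-3/7 activity by CellEvent Green high content imaging after 12 h compound exposure (eight concentrations) in MCF-7 grown in phenol red-free DMEM plus 10% charcoal-stripped serum; DMSO as baseline.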

Test [9] can be described thus: CCTE_Harrill_HTTr_Apoptosis_PRF_DMEM_24hr: (Pilot) CCTE's 24-hour Apoptosis Assessment for the High-Throughput Transcriptomics (HTTr) Platform, in MCF-7 cells cultured in phenol red-free DMEM + 10% charcoal-stripped fetal bovine serum, Harrill Lab (AID 2283986; active = hit-call score of the fitted dose curve at least 0.9, where 1 is the maximum; inactive = score below 0.9).
From the text: as §1, with “24” for “6”, “CCTE_Harrill_HTTr_Apoptosis_PRF_DMEM_24hr” for “CCTE_Harrill_HTTr_Apoptosis_PRF_DMEM_6hr”
Chemicals were tested in MCF7 cells in an eight point dilution series with a twenty-four hour exposure duration.

Nucleoli Translocation, AR (gene 367), sequence (P10275 whole entry, looked up, the tested form may be a part): as the sequence (P10275 whole entry, looked up) above

In general, AC50 refers to the concentration giving half of the maximal activity seen. For the molecule `CCOC1Oc2ccc(OS(C)(=O)=O)cc2C1(C)C` (stereo unspecified), the molecule was called inactive in [1] and in test [2]. Further, the AC50 in test [3] is 33.5 µM (active); in [4] it was 35.3 µM (active).

For `COP(=S)(OC)Oc1ccc(SC)c(C)c1`, the AC50 in the test on DIO1 (gene 1733) was 10.7 µM (active).

Turning to `C#CCN1C(=O)COc2cc(F)c(N3C(=O)C4=C(CCCC4)C3=O)cc21`, the result in test [1], in [5], in test [6] and in [2] was inactive. Besides, the AC50 in [3] was 64.9 µM (active); in test [4], 53.1 µM (active).

Turning to `CCC(C)(C)C(=O)OC1=C(c2ccc(Cl)cc2Cl)C(=O)OC12CCCCC2`, the AC50 in [1] is 50 µM (active). For the same molecule, the molecule was classed as inactive in test [5], in test [6] and in test [2].

On to `CCC(C)(NC(=O)c1cc(Cl)c(C)c(Cl)c1)C(=O)CCl` (stereo unspecified), for which the AC50 in the test with DIO1 (gene 1733) is 16.1 µM (active). Also, the result in [3] and in test [4] was inactive.

Regarding `Oc1cc(Cl)ccc1Oc1ccc(Cl)cc1Cl`, the AC50 in the test on DIO1 (gene 1733) is 60.4 µM (active) [middle of 5 runs]; in test [3], 21 µM (active); in [4], 19.3 µM (active). Also, in test [3], the call was inactive.

As to `O=[N+]([O-])c1c(Cl)c(Cl)c(Cl)c(Cl)c1Cl`, the AC50 in test [1] was 20.6 µM (active). The molecule was classed as inactive in [5], in test [6] and in test [2].

Turning to `C[C@H]1[C@H](c2ccc(Cl)cc2)SC(=O)N1C(=O)NC1CCCCC1`, in test [1], the concentration at half-maximal activity (AC50) is 27.4 µM (active). For the same molecule, the molecule was classed as inactive in test [5], in [6] and in test [2].

Consider `N#Cc1c(Cl)c(Cl)c(Cl)c(C#N)c1Cl`, for which the AC50 in the test on DIO1 (gene 1733) is 30.1 µM (active); in [3], 22.9 µM (active). Moreover, the molecule was classed as inactive in [4].

Take `Oc1ccc(Cl)cc1Cc1ccccc1`: the AC50 in test [1] was 19.1 µM (active); in [5], 13 µM (active); in [6] it was 7.42 µM (active); in [3], 18.3 µM (active) and 24 µM (active); in [4], 32.8 µM (active) and 41.5 µM (active).

For the molecule `O=C(O)CCCOc1ccc(Cl)cc1Cl`, the call in [1], in test [5], in test [2] and in test [4] was inactive. Moreover, the AC50 in [3] is 32.5 µM (active).

As to `O=C(O)COc1ccc(Cl)cc1Cl`, the outcome in test [3] and in test [4] was inactive.

Consider `CCCN(CCC)c1c([N+](=O)[O-])cc(C(F)(F)F)cc1[N+](=O)[O-]`, for which the molecule was called inactive in test [1], in [6] and in [2].

As to `CC[C@H](C)[C@H]1O[C@]2(C=C[C@@H]1C)C[C@@H]1C[C@@H](C/C=C(\C)[C@@H](O[C@H]3C[C@H](OC)[C@@H](O[C@H]4C[C@H](OC)[C@@H](O)[C@H](C)O4)[C@H](C)O3)[C@@H](C)/C=C/C=C3\CO[C@@H]4[C@H](O)C(C)=C[C@@H](C(=O)O1)[C@]34O)O2` (tested in a mixture with another compound), the AC50 in test [3] was 24.7 µM (active); in test [4], 18 µM (active).

With `O=C(O)C(F)(F)C(F)(F)C(F)(F)C(F)(F)C(F)(F)C(F)(F)C(F)(F)F`, the result in [7], in test [8] and in test [9] was inactive.

Regarding `CC1(c2ccc(Oc3ccccc3)cc2)OC(=O)N(Nc2ccccc2)C1=O` (stereo unspecified), the results for the AC50 in test [3] and in test [4] were 4.7 µM (active) and 3.04 µM (active), respectively.

On to `O=S(=O)(O)C(F)(F)C(F)(F)C(F)(F)C(F)(F)C(F)(F)C(F)(F)C(F)(F)C(F)(F)F`, for which the result in test [7], in test [8] and in test [9] was inactive. For the same molecule, the AC50 in the test with DIO1 (gene 1733) was 173 µM (active) and 159 µM (active) and 170 µM (active).

`CCCN(CCOc1c(Cl)cc(Cl)cc1Cl)C(=O)n1ccnc1`: the outcome in test [7], in test [8] and in test [9] was inactive. Further, the AC50 in [3] is 11.2 µM (active); in test [4], 18 µM (active).

For the molecule `CCC(C)Nc1c([N+](=O)[O-])cc(C(C)(C)C)cc1[N+](=O)[O-]` (stereo unspecified), the result in test [3] and in test [4] was inactive.

For `COP(=S)(OC)Oc1ccc([N+](=O)[O-])cc1`, the call in test [3] and in test [4] was inactive.

Regarding `O=[N+]([O-])/N=C1\NCCN1Cc1ccc(Cl)nc1`, the outcome in [1], in [5] and in [2] was inactive.

With `CCOCN(C(=O)CCl)c1c(C)cccc1CC`, the call in [3] and in test [4] was inactive.

Take `Cc1[nH]c(=O)n(C(C)(C)C)c(=O)c1Cl`: the call in [1], in test [5] and in test [2] was inactive.

Consider `CC(C)(C)C(O)/C(=C\c1ccc(Cl)cc1Cl)n1cncn1` (stereo unspecified), for which the AC50 in test [3] was 15.8 µM (active); in test [4], 21.1 µM (active).

On to `O=S1OCC2C(CO1)C1(Cl)C(Cl)=C(Cl)C2(Cl)C1(Cl)Cl` (stereo unspecified), for which the AC50 in test [1] is 30.6 µM (active). Also, the call in test [5] and in test [6] was inactive.
